Test results as given in PubChem BioAssay (NCATS).
Inconclusive results are not listed. Calls of active or inactive are those of the source. Unless noted, the call rests on the fitted dose curve; in most records, active means well fitted curve in the direction sought with a large enough effect; inconclusive means small, poorly fitted or top-dose-only effect, or another doubt; inactive means no such curve, though single readings can be large; an effect the other way counts as inactive or inconclusive.

Experiments:
[1] = Cell Viability - LYMP2-019 (AID 973);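 further: 0% = DMSO alone and full effect = 92 µM tetraoctylammonium bromide; nearly all actives have a fitted effect of over 55% in size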
Outline: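 AC50 values come from Hill-equation modelling of qHTS concentration-response curves, where viability is measured as luciferase-based ATP luminescence in the lymphoblastoid line after 24 hr compound exposure in complete culture medium.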

[2] = Cell Viability - LYMP2-021 (AID 974);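 further: compound exposure lasts 24 hours at 37 °C; on the % scale 0 is the no-effect control and ±100 the full control effect; nearly all actives have a fitted effect of over 55% in size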
Outline: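 In qHTS format, compounds are tested against 2500 lymphoblastoid cells per well for 24 h; viable cell number is inferred from ATP-driven luciferase light, and Hill-equation fitting yields AC50 values.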

[3] = Cell Viability - LYMP2-023 (AID 975);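 further: cellular ATP measured by luciferase luminescence as viability proxy; series mostly up to about 92 µM; plate controls were DMSO only for no effect and 92 µM tetraoctylammonium bromide control for full effect; nearly all actives have a fitted effect of over 55% in size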
Outline: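 In this qHTS, ATP-based luciferase luminescence (CellTiter-Glo) is quantified in human lymphoblastoid cells after 24 hr compound treatment at 37 C; tetraoctylammonium bromide serves as positive control. Concentration-response curves are Hill-fitted to give AC50.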

[4] = Cell Viability - LYMP2-025 (AID 976);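 further: series mostly up to about 92 µM; plate controls were DMSO only for no effect and tetraoctylammonium bromide control for full effect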
Outline: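 Luminescent ATP readout after 24 hr treatment of a human lymphoblastoid line (LYMP2-025, 2500 cells/well, 37 C). Reagent developed 30 min at room temperature; AC50 fitted with the Hill equation.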

[5] = Cell Viability - LYMP2-002 (AID 977);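 further: series mostly up to about 92 µM; compound exposure lasted 24 h at 37 °C; plate controls were DMSO only for no effect and 92 µM tetraoctylammonium bromide for full effect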
Outline: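 Human lymphoblastoid cells (2500/well) in complete medium were preincubated 5 hr at 37 C, then exposed to compounds for 24 hr at 37 C. Intracellular ATP was read by CellTiter-Glo luminescence; AC50 came from Hill-equation concentration-response fits.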

[6] = Cell Viability - LYMP2-006 (AID 978); further: series mostly up to about 92 µM; on the % scale 0 is the no-effect control and ±100 the full control effect; nearly all actives have a fitted effect of over 60% in size
Outline: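 Cells are seeded at 2500 per well and rested 5 hr at 37 C. Compounds are added across a concentration series for 24 hr at 37 C, after which ATP is quantified by luciferase luminescence.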

[7] = Cell Viability - LYMP2-008 (AID 980); further: on the % scale 0 is the no-effect control and ±100 the full control effect; nearly all actives have a fitted effect of over 60% in size
Outline: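 Measured: ATP-dependent luminescence, proportional to viable cell number, in human lymphoblastoid cells treated 24 hr with compound in complete culture medium. Values are AC50s from Hill-equation modelling of qHTS titrations.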

[8] = Cell Viability - LYMP2-010 (AID 981); further: on the % scale 0 is the no-effect control and ±100 the full control effect; nearly all actives have a fitted effect of over 55% in size
Outline: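 This 24 hr viability screen uses LYMP2-010 lymphoblastoid cells, quantifies ATP via luciferase luminescence, and derives AC50 from Hill fits of qHTS concentration-response data.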

[9] = Cell Viability - LYMP2-012 (AID 982)
[10] = Cell Viability - LYMP2-014 (AID 983);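 further: series mostly up to about 92 µM; plate controls were DMSO only for no effect and 92 µM tetraoctylammonium bromide for full effect; nearly all actives have a fitted effect of over 50% in size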
Outline: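 Quantitative HTS in lymphoblastoid cells: 24 hr compound exposure, then CellTiter-Glo ATP luminescence. Positive control was tetraoctylammonium bromide, 6.4pM to 92 uM.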

[11] = Cell Viability - LYMP2-016 (AID 984)
Outline: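 Cells were seeded at 2500 per well and rested 5 hr before a 24 hr compound exposure at 37 C. Viability was then gauged as cellular ATP by luciferase luminescence, with AC50 values fitted to the Hill equation.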

[12] = Cell Viability - LYMP2-020 (AID 986)
Outline: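 Cells at 2500 per well receive a 24 hr compound exposure at 37 C. Viability is measured as ATP-dependent luciferase luminescence, with AC50 modeled from qHTS concentration-response curves.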

[13] = Cell Viability - LYMP2-022 (AID 987)
Outline: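 In this qHTS cytotoxicity screen, compound titrations were incubated 24 hr at 37 C with human lymphoblastoid cells in complete medium. Luciferase-based ATP luminescence provided the viability signal.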

[14] = Cell Viability - LYMP2-024 (AID 988);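 further: plate controls were DMSO only for no effect and 92 µM tetraoctylammonium bromide for full effect; nearly all actives have a fitted effect of over 60% in size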
Outline: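 Cells at 2500 per well received compound for 24 hr after a 5 hr settling period. Viability was scored by CellTiter-Glo luminescence, with AC50 from Hill fits.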

[15] = Cell Viability - LYMP2-026 (AID 989); further: on the % scale 0 is the no-effect control and ±100 the full control effect; nearly all actives have a fitted effect of over 50% in size
Outline: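 Acute toxicity screen in complete culture medium, with 24 hr compound exposure at 37 C. Viability read as cellular ATP via luciferase reaction, with tetraoctylammonium bromide (6.4pM to 92 uM) as positive control.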

[16] = Cell Viability - LYMP1-002 - Assay at 24 hr (AID 993); further: on the % scale 0 is the no-effect control and ±100 the full control effect
Outline: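 Viability was judged from intracellular ATP using a luciferase read-out, following a 24-hour compound incubation at 37 C of lymphoblastoid cells seeded at 2500 per well. Concentration-response data were fitted to the Hill equation for AC50.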

[17] = Cell Viability - LYMP1-002 - Assay at 40 hr (AID 994);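 further: 0% = DMSO only and full inhibition = 92 µM tetraoctylammonium bromide; nearly all actives have a fitted effect of over 60% in size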
Outline: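 Concentration-dependent ATP loss after 40 hr treatment at 37 C defined toxicity; AC50 values were obtained by fitting the standard Hill equation.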

[18] = biological target: Androgen receptor (Homo sapiens) (UniProt P10275); assay: qHTS assay for small molecule agonists of androgen receptor signaling (AID 588515; active means well fitted curve in the direction sought with a large enough effect in the signal ratio, with a control signal flat; the % refers to the signal ratio; further: on the % scale 0 is the no-effect control and ±100 the full control effect); details: AR-UAS-bla HEK293, beta-lactamase ratio, agonist 16 h; stronger effect = higher value
Androgen receptor (Homo sapiens), sequence (P10275 whole entry, looked up): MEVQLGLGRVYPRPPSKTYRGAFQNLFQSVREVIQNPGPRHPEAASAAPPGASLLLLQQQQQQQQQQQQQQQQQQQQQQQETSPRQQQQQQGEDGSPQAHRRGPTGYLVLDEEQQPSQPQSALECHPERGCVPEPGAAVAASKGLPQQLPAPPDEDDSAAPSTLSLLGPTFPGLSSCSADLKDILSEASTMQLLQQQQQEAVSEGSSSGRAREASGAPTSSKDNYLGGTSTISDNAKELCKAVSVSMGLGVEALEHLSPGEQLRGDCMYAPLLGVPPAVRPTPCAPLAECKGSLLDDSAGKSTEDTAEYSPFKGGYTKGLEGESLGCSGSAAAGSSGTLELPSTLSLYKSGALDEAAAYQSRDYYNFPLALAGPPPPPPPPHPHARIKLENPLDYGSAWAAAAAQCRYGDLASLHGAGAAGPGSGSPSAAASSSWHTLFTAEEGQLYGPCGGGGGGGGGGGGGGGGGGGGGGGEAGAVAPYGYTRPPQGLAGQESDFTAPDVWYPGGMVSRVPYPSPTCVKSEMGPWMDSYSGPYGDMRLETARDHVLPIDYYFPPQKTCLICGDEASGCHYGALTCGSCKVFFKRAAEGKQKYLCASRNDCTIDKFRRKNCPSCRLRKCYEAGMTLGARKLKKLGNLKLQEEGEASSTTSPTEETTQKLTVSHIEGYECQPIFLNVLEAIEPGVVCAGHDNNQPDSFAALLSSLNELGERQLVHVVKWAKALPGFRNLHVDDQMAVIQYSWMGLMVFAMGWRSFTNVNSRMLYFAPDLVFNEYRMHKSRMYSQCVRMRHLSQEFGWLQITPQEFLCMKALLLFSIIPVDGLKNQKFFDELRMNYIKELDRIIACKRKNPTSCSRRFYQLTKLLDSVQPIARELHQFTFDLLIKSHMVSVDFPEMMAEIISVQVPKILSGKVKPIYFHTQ
Outline: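 Stimulation of an AR-responsive β-lactamase reporter in GripTite HEK293 cells was measured after 16 h compound exposure at 37 °C, via CCF4 fluorescence after 2 h RT. EC50 from Hill fits, normalized to R1881 at 30 nM.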

[19] = biological target: Bile acid receptor (Homo sapiens) (UniProt Q96RI1); assay: qHTS assay for small molecule antagonists of farnesoid X receptor signaling (AID 588526; calls by dose curve; further: on the % scale 0 is the no-effect control and ±100 the full control effect)
Bile acid receptor (Homo sapiens), sequence (Q96RI1 whole entry, looked up): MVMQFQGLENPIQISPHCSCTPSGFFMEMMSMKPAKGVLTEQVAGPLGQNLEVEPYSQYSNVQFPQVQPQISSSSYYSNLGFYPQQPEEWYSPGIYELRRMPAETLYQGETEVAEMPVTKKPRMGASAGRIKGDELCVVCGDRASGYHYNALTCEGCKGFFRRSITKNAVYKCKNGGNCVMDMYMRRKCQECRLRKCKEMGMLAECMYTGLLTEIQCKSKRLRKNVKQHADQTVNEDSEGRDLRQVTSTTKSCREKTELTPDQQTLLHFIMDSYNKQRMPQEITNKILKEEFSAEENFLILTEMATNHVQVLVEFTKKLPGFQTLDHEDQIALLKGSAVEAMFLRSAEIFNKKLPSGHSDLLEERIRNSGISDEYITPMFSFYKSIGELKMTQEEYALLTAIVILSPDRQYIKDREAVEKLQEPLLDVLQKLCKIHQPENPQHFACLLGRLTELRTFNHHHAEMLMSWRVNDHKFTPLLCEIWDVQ
Outline: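 Beta-lactamase reporter antagonist mode: HEK293T FXR-UAS-bla cells, titrated compound, CDCA stimulation, 16 h 37 C, CCF4 dye 2 h RT. Data normalized to CDCA 50 uM and DMSO; Hill-fit IC50.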

[20] = qHTS assay for small molecule antagonists of peroxisome proliferator-activated receptor delta signaling (AID 588535); details: HEK293T PPARd-UAS-bla, beta-lactamase FRET ratio, 18 h; 460 nm channel;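 further: cells co-treated with a PPAR-delta agonist as stimulator during compound exposure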
Outline: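 Antagonist-mode qHTS using GeneBLAzer PPAR-delta-UAS-bla HEK293T cells; compound exposure 18 hrs at 37 C over a titration. Ratiometric CCF4 fluorescence at 460/530 nm; concentration-response points fitted to the Hill equation.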

[21] = biological target: Peroxisome proliferator-activated receptor gamma (Homo sapiens) (UniProt P37231); assay: qHTS assay for small molecule agonists of peroxisome proliferator-activated receptor gamma signaling (AID 588536; active means well fitted curve in the direction sought with a large enough effect in the signal ratio, with a control signal flat, not every such curve was filed as active; the % refers to the signal ratio;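 further: 0% = DMSO basal wells and 100% = rosiglitazone at 2 µM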)
Peroxisome proliferator-activated receptor gamma (Homo sapiens), sequence (P37231 whole entry, looked up): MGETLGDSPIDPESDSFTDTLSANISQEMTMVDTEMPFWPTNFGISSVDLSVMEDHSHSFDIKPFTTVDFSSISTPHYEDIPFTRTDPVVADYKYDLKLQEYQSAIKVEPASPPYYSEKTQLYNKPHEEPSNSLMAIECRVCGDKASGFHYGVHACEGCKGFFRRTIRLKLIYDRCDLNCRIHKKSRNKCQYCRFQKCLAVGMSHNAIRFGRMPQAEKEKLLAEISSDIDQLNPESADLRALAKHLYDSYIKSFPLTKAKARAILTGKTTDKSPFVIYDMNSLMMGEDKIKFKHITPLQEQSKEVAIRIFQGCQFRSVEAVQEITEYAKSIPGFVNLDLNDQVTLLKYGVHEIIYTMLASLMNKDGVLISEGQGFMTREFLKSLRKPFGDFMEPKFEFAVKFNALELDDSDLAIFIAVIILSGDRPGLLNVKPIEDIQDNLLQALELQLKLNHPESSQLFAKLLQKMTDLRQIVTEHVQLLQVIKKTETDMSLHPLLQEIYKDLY
Outline: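 Compound treatment: 16 h, 37 C, HEK293 GeneBLAzer cells. Detection: CCF4, 2 h RT. Values: Hill-fit EC50, efficacy as % of 2 uM rosiglitazone.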

[22] = biological target: Peroxisome proliferator-activated receptor gamma (Homo sapiens) (UniProt P37231); assay: qHTS assay for small molecule antagonists of peroxisome proliferator-activated receptor gamma signaling (AID 588537; active means well fitted inhibition curve with a large enough effect in the signal ratio, with a control signal flat, not every such curve was filed as active; the % refers to the signal ratio;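 further: reporter cells co-stimulated with 50 nM rosiglitazone agonist during compound treatment; % of control where 0% means no effect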)
Outline: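 Cell-based beta-lactamase assay; GW9662 served as the antagonist control. Stimulation used rosiglitazone, final 50 nM, 16 h, 37 C.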

[23] = biological target: Vitamin D3 receptor (Homo sapiens) (UniProt P11473); assay: qHTS assay for small molecule antagonists of vitamin D receptor signaling (AID 588541; calls by dose curve;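 further: receptor activated by calcitriol during compound treatment; series mostly up to about 77 µM; on the % scale 0 is the no-effect control and ±100 the full control effect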)
Vitamin D3 receptor (Homo sapiens), sequence (P11473 whole entry, looked up): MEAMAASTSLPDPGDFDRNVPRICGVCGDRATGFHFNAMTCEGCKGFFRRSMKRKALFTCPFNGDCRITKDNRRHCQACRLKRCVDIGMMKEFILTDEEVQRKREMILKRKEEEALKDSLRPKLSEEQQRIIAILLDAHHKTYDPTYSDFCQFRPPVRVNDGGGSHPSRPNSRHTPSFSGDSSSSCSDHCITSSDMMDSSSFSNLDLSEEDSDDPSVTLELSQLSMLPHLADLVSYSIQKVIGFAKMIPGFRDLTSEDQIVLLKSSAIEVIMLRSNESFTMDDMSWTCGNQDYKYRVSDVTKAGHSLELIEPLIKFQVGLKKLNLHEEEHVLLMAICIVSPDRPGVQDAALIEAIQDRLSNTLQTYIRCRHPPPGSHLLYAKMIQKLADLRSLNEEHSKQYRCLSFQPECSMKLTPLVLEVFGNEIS
Outline: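 Antagonist-mode beta-lactamase reporter assay: HEK293T VDR-UAS-bla cells were exposed to titrated compound alongside 1-alpha,25-dihydroxyvitamin D3 at 3 nM final for 16 h. Values were normalized to the 50 nM agonist control and DMSO basal, with IC50 and efficacy from Hill equation fits.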

[24] = biological target: Vitamin D3 receptor (Homo sapiens) (UniProt P11473); assay: qHTS assay for small molecule agonists of vitamin D receptor signaling (AID 588543; calls by dose curve;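 further: 0% = DMSO basal and 100% = reference agonist control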)
Outline: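 Reporter cells (HEK293T, VDR-UAS-bla) were seeded in medium with 2% charcoal-stripped serum and incubated 5 h, then compounds in concentration series were added for 16 h at 37 °C. Stimulation was scaled between DMSO basal and 50 nM 1α,25-dihydroxyvitamin D3.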

[25] = qHTS assay for small molecule agonists of retinoid X receptor alpha signaling (AID 588544; calls by dose curve;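 on activation: 0% = DMSO basal wells and 100% = reference agonist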); details: HEK293T RXRa-UAS-bla, beta-lactamase reporter, 18 h; 530 nm emission
[26] = biological target: Retinoic acid receptor RXR-alpha (Homo sapiens) (UniProt P19793); assay: as above
Retinoic acid receptor RXR-alpha (Homo sapiens), sequence (P19793 whole entry, looked up): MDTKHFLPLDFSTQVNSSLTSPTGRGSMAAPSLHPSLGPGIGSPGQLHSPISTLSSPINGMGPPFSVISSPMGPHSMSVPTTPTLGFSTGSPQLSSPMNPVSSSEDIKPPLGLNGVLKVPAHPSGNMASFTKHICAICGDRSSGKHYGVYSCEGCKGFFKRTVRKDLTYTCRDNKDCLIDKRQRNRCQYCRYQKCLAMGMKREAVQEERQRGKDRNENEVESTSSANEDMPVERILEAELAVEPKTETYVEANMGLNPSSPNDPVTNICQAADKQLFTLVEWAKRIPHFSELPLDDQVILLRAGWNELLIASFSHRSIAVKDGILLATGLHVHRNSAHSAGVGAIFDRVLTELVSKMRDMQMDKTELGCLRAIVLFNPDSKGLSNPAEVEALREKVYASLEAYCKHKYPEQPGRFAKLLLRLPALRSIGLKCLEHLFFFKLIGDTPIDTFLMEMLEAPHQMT

[27] = biological target: Thyroid hormone receptor beta (Homo sapiens) (UniProt P10828); assay: qHTS assay for small molecule agonists of thyroid hormone receptor beta signaling (AID 588545; calls by dose curve)
Thyroid hormone receptor beta (Homo sapiens), sequence (P10828 whole entry, looked up): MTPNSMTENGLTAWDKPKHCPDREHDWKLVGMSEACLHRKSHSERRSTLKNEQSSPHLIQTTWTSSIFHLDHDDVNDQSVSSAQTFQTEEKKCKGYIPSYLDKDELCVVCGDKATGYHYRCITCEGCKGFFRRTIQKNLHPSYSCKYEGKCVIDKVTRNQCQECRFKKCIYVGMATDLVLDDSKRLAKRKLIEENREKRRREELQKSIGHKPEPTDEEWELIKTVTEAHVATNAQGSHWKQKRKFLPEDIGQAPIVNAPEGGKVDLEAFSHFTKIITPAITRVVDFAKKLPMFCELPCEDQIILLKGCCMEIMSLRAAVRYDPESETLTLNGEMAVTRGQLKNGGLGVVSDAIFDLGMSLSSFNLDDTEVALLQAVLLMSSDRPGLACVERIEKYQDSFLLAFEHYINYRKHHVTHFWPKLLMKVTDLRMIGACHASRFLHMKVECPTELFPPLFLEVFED
Outline: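 Agonist activity was read as beta-lactamase CCF4 fluorescence (405 ex, 460/530 em), scaled between DMSO (0%) and 10 nM T3 (100%), then Hill-fitted for EC50 and efficacy. HEK 293 TR-UAS-bla cells in 2% charcoal/dextran FBS medium were exposed 18 h at 37 C.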

[28] = qHTS assay for small molecule antagonists of retinoid X receptor alpha signaling (AID 588546; active means well fitted inhibition curve with a large enough effect in the signal ratio, with a control signal flat, not every such curve was filed as active; the % refers to the signal ratio); details: HEK293T RXRa-UAS-bla, beta-lactamase ratio, antagonist mode; measured here: W530 green channel, cytotoxicity proxy
Outline: (§1)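 Beta-lactamase reporter inhibition, read as CCF4 fluorescence ratio (ex 405, em 460/530 nm) after 2 h at RT. HEK293T UAS-bla cells, 2500/well, were stimulated with 9-cis-RA at 500 or 100 nM final alongside test compound for 18 h at 37 C.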

[29] = biological target: Retinoic acid receptor RXR-alpha (Homo sapiens) (UniProt P19793); assay: as above; details: HEK293T RXRa-UAS-bla, beta-lactamase ratio, antagonist mode
Outline: as §1

[30] = biological target: Thyroid hormone receptor beta (Homo sapiens) (UniProt P10828); assay: qHTS assay for small molecule antagonists of thyroid hormone receptor beta signaling (AID 588547; active means well fitted inhibition curve with a large enough effect in the signal ratio, with a control signal flat, not every such curve was filed as active; the % refers to the signal ratio); details: TR-UAS-bla HEK293, beta-lactamase ratio, antagonist mode, 18 h
Outline: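 Inhibition of T3-driven (0.4nM final) beta-lactamase reporter activity was measured over 0.59 nM to 92 uM compound after 18 h at 37 C. The cells were GripTite HEK293 TR-UAS-bla in charcoal/dextran-stripped serum, with CCF4 ratio read-out and IC50 from Hill fits.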

[31] = qHTS assay for small molecule activators of the p53 signaling pathway (AID 651743; active means well fitted activation curve with a large enough effect in the signal ratio, not every such curve was filed as active; the % refers to the signal ratio; further: series mostly up to about 92 µM; % of control where 0% means no effect); details: HCT-116 p53RE-bla, beta-lactamase FRET ratio, 16 h; activation: stronger effect = higher value
Outline: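 A beta-lactamase reporter under p53 response element control, stably carried by HCT-116 cells, reported pathway activation. Test compounds were applied for 16 hours at 37 C, and fluorescence was measured 2 hours after adding the B/G FRET substrate.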

[32] = qHTS assay for small molecule activators of the nuclear factor-kappa B (NF-kB) signaling pathway (AID 651749; active means well fitted activation curve with a large enough effect in the signal ratio; the % refers to the signal ratio; further: series mostly up to about 77 µM; % of control where 0% means no effect); details: NF-kB-bla ME-180 cells, beta-lactamase FRET ratio, 16 h; stronger effect = higher value
Outline: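 FRET-based beta-lactamase detection in ME-180 cells reports NF-kB response-element-driven transcription following overnight (16 hr) compound treatment.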

[33] = qHTS assay for small molecule disruptors of the mitochondrial membrane potential - 5 hr assay (AID 651755; calls by dose curve; further: on the % scale 0 is the no-effect control and ±100 the full control effect; nearly all actives have a fitted effect of over 40% in size)
Outline: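 Membrane-potential dye readout: red aggregate (540 ex/590 em) versus green monomer (490 ex/535 em) fluorescence after 30 min dye loading, following 5 hr compound exposure at 37C of overnight-plated HepG2 cells.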

[34] = biological target: Tumor necrosis factor (Homo sapiens) (UniProt P01375); assay: qHTS assay to identify small molecules that stimulate Tumor Necrosis Factor-alpha (TNF-alpha) secretion (AID 651757; active means well fitted curve in the direction sought with a large enough effect in the signal ratio; the % refers to the signal ratio; further: 0% is about no effect)
Tumor necrosis factor (Homo sapiens), sequence (P01375 whole entry, looked up): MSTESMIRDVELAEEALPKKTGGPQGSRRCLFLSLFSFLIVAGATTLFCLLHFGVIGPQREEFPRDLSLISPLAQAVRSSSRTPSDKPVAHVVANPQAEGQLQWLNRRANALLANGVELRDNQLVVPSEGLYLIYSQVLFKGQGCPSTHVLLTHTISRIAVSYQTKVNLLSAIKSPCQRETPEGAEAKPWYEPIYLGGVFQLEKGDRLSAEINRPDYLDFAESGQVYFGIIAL
Outline: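 Using 3000 THP-1 cells per well, compounds and controls were applied for 17 hrs at 37 C. Detection followed with two labeled anti-TNF-alpha antibodies (cryptate donor, XL665 acceptor) for 3 hr at room temperature, measured by TR-FRET.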

[35] = qHTS assay to identify small molecules that stimulate interleukin-8 (IL-8) secretion (AID 651758; active means well fitted activation curve with a large enough effect in the signal ratio; the % refers to the signal ratio; further: 0% is about no effect)
Outline: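 Secreted IL-8 measured homogeneously by TR-FRET (two labelled anti-IL-8 antibodies, 1-3 h at room temperature) after a 16 h, 37 C compound treatment of THP-1 cells at 2000 cells/well.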

[36] = qHTS assay for environmental chemicals that activate the Aryl hydrocarbon Receptor (AhR) signaling pathway (AID 651777); details: 1A2-DRE human hepatoma cells, luciferase, 24 h; activation: stronger effect = higher value; further: % of control where 0% means no effect; nearly all actives have a fitted effect of over 15% in size
Outline: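 Luminescence read-out: One-Glo added for 30 min at RT after 24 hr compound treatment (37 C, 5% CO2) of human hepatoma cells expressing a DRE/CYP1A2 promoter–luciferase reporter; increased signal indicates AhR activation.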

[37] = biological target: Peroxisome proliferator-activated receptor alpha (Homo sapiens) (UniProt Q07869); assay: qHTS assay for small molecule agonists of the peroxisome proliferator-activated receptor alpha (PPARalpha) signaling pathway (AID 651778); details: PathHunter PPARalpha complementation, chemiluminescence, 6 h; max response: stronger effect = higher value; further: % of control where 0% means no effect
Peroxisome proliferator-activated receptor alpha (Homo sapiens), sequence (Q07869 whole entry, looked up): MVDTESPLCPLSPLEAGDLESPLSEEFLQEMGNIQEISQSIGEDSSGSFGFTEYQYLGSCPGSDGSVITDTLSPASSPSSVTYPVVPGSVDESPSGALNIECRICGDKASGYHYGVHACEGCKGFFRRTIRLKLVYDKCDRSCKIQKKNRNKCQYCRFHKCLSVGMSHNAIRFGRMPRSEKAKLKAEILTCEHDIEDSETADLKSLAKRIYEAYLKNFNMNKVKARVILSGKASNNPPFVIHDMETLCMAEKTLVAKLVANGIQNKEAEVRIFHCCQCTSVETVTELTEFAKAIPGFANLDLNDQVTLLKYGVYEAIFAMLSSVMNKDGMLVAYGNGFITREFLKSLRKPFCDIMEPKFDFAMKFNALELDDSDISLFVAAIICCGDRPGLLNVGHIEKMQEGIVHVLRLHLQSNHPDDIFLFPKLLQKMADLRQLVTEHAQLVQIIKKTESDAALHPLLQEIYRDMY
Outline: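 Chemiluminescence from complemented enzyme reported PPARalpha activation in cells after 6 hr of compound treatment at 37 C. The detection reagent was incubated for 60 min at room temperature, and compounds were scored as agonists.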

[38] = biological target: Nuclear receptor ROR-gamma (Homo sapiens) (UniProt P51449); assay: qHTS assay for small molecule antagonists of the retinoid-related orphan receptor gamma (ROR-gamma) signaling pathway (AID 651802)
Nuclear receptor ROR-gamma (Homo sapiens), sequence (P51449 whole entry, looked up): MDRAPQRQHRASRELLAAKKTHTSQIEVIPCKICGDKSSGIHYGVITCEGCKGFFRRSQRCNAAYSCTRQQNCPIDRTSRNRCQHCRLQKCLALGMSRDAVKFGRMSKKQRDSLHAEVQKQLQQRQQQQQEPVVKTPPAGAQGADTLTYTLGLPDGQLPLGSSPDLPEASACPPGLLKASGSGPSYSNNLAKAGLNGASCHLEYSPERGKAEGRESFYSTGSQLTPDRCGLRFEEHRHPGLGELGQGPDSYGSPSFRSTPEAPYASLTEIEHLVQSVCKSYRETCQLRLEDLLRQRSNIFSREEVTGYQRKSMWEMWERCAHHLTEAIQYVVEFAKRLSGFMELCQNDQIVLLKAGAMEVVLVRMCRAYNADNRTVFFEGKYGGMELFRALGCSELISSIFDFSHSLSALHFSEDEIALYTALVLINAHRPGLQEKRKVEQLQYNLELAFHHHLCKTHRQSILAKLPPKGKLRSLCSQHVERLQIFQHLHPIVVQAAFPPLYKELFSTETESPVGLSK
Outline: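 Doxycycline-induced reporter activity in engineered CHO cells (TET-inducible ROR, RORE-LUC) was measured by luminescence after 16hr compound exposure at 37C.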

[39] = qHTS assay for small molecule antagonists of the retinoid-related orphan receptor gamma (ROR-gamma) signaling pathway - cell viability counter screen (AID 720652; active means well fitted curve in the direction sought with a large enough effect in the repeat runs; an effect the other way counts as inactive or inconclusive)
Outline: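 ATP-based viability readout in the ROR-gamma reporter CHO cells after 16 hr compound exposure under doxycycline induction.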

[40] = qHTS assay for small molecule agonists of the antioxidant response element (ARE) signaling pathway measured by Nrf2-dependant transcriptional activity - cell viability counter screen (AID 720653; active means well fitted curve in the direction sought with a large enough effect in the repeat runs; an effect the other way counts as inactive or inconclusive; further: on the % scale 0 is the no-effect control and ±100 the full control effect); details: ARE-bla HepG2 viability, CellTiter-Glo ATP luminescence, 16 h; max response: stronger effect = lower value
Outline: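 Cytotoxicity counter screen: intracellular ATP quantified by CellTiter-Glo luminescence in the same ARE-bla HepG2 plates, after 16 h compound exposure and a 2 h beta-lactamase substrate step.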

[41] = qHTS assay for cell viability of HEK293 cells (AID 743288); details: ATP luminescence (CellTiter-Glo), 18 h; max response: stronger effect = lower value; further: on the % scale 0 is the no-effect control and ±100 the full control effect; nearly all actives have a fitted effect of over 50% in size
Outline: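 Viable-cell counts were inferred from luciferase-based ATP content in HEK293 cells seeded at 2,000/well, pre-incubated ≥5 h, then dosed with DMSO-solubilised compounds for 18 h at 37 C.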

[42] = qHTS assay for cell viability of the p53RE-bla HCT-116 cell line (AID 743292)
Outline: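 Luminescent ATP quantitation (CellTiter-Glo) served as the viability read-out; reagent was added after 16 h compound exposure at 37 C and read after 30 min at room temperature. Cells: p53RE-bla HCT-116, 4,000 per well.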

c1ccc(SCCSc2ccccc2)cc1
21.4%: max response [20]
0.714%: max response [28]
-9.01%: max response [25]
inactive: Potency [1] | Potency [2] | Potency [3] | Potency [4] | Potency [5] | Potency [6] | Potency [7] | Potency [8] | Potency [9] | Potency [10] | Potency [11] | Potency [12] | Potency [13] | Potency [14] | Potency [15] | Potency [16] | Potency [17] | activation [18] 12.3% | Potency [19] | outcome [21] | Potency [22] | Potency [23] | Potency [24] | Potency [26] | Potency [27] | max response [29] -1.47% | activity change % (negative = inhibition) [30] 8.32% | activation [31] -1.09% | activation [32] -4.5% | Potency [33] | Potency [34] | Potency [35] | activation [36] 14.7% | max response [37] 2.97% | Potency [38] | Potency [39] | max response [40] 1.28% | max response [41] 3.66% | Potency [42]
